High-throughput results (PubChem BioAssay)
This is a sample that favours compounds with a hit; in the whole collection about 6% have one here.
D1 potentiator = Potentiators of Human D1 Dopamine Receptor: qHTS | D(1A) dopamine receptor (Homo sapiens), P21728 | 360,000 tested, 0.036% active | HEK293 TREx D1 cells, calcium flux, dopamine EC20 potentiation | potentiation, % at 10 µM; in the data active = potentiation above about 30%
D1 agonist = Allosteric Agonists of the Human D1 Dopamine Receptor: qHTS | activation, % at 2 µM | D(1A) dopamine receptor (Homo sapiens), P21728 | HEK293 T-REx D1 cells, calcium flux, agonist mode | 360,000 tested, 1% active; in the data active = activation above about 30%
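Tetracycline-induced HEK293 TREx D1 cells, force-coupled to calcium signalling, were dye-loaded with a no-wash calcium kit. Compound was pin-added after a 10 s baseline. Fluorescence was read kinetically at 1 cycle/s for 180 s, with calcium rises flagged as agonism.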
D3 antag = qHTS of D3 Dopamine Receptor Antagonist: qHTS; D(3) dopamine receptor (Homo sapiens), P35462; D3R cells, DiscoveRx beta-arrestin luminescence, antagonist mode; stronger effect = lower value; max response, negative = inhibition, %; 360,000 tested, 2.5% active; AID 652054, 2013; in the data active = max response below about -50%; inconclusive = no clear call, values can overlap the other calls
Target sequence (P35462 whole entry, looked up): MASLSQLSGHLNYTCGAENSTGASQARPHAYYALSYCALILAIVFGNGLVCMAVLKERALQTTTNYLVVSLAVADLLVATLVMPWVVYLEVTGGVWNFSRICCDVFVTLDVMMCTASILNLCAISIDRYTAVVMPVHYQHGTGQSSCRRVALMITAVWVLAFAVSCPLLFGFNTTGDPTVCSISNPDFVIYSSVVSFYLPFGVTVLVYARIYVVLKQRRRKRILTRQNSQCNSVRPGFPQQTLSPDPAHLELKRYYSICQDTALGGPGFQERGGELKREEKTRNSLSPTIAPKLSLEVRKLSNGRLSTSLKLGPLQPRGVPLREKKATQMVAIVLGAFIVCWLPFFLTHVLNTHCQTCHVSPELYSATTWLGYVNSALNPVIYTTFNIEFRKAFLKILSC
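Cells plated overnight at 1500 cells/well, then exposed to library compounds with dopamine controls for 90 minutes at 37 degrees C. DiscoveRx reagent added for 30–60 minutes at room temperature; luminescence read, quantitative HTS format.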
D1 antagonist = Antagonist of Human D 1 Dopamine Receptor: qHTS | HEK293 TREx D1 cells, calcium flux, dopamine EC80; stronger effect = lower value | AID 504652, 2011 | D(1A) dopamine receptor (Homo sapiens), P21728 | 360,000 tested, 3.2% active | activity change, negative = inhibition, % at 10 µM; in the data active = activity change below about -30%
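Using tetracycline-induced force-coupled D1 Hek293 cells and a calcium dye, signals were followed for 180 s after compound, then for 180 s after EC80 dopamine, to detect inhibitors.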
D3 ag = qHTS of D3 Dopamine Receptor Agonist: qHTS; D(3) dopamine receptor (Homo sapiens), P35462; D3R DiscoveRx beta-arrestin cells, luminescence, 90 min; max activation, %; 410,000 tested, 0.58% active; in the data active = max activation above about 30%
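Cells at 1500/well, incubated overnight, then treated with pinned compounds (dopamine as control) for 90 min at 37 degrees C. DiscoveRx reagent added for 30 - 60 minutes at room temperature; luminescence read.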
BCR signal inh = qHTS Assay to Find Inhibitors of Chronic Active B-Cell Receptor Signaling. ABC-DLBCL IkBa-CBG/CBR reporter, luminescence ratio, 4 h. AID 493014, 2011. Potency, µM (series often up to 46.1 µM), usual class: inhibitors. 340,000 tested, 0.05% active; active = well fitted inhibition curve with a large enough effect in the signal ratio, with a control signal flat, not every such curve was filed as active; inconclusive = small, poorly fitted or top-dose-only effect, or effect the other way, or a change in a side signal; the % refers to the signal ratio
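Doxycycline induced both beetle luciferases in TMD8 lymphoma cells; IKK-driven degradation limits the IkappaBalpha-fused green signal, while red luminescence normalises for cell number and nonspecific effects. Compounds tested up to 46 uM, 4 hrs.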
Of the large screens only hits and unclear results are named; the others gave an inactive call; ! = not confirmed by another sample.

ONC(=Nc1ccccc1)c1ccc(Cl)cc1	none
Cc1cccc(C)c1NC(=O)C1(C)CSCC(=O)N1Cc1cccc(C(F)(F)F)c1 (centres undefined)	none (no result: D1 potentiator, D1 agonist, D1 antagonist, BCR signal inh)
COc1ccc(-n2c(=O)c3c(C)c(C)sc3n(CC(=O)NCc3ccc(C)cc3)c2=O)c(OC)c1	none (no result: D3 antag, BCR signal inh)
CC(=O)c1ccc(-c2csc(N3CCC(C(N)=O)CC3)n2)cc1	BCR signal inh inconclusive (no result: D3 antag, D3 ag)
C/C(=C\c1ccccc1)C(=O)N1CCN(Cc2ccc3c(c2)OCO3)CC1	none
CCn1c(=O)[nH]c2ccccc2c1=O	D3 antag -56
Cc1ccc(NC(=O)c2ccccc2NS(=O)(=O)c2ccc(Cl)s2)cc1	D1 antagonist -44, BCR signal inh inconclusive
Cc1ccc(C)c(CN2CCC(CNC(=O)Nc3ccc(Cl)cc3)CC2)c1	D1 antagonist -33, BCR signal inh inconclusive
COc1cccc(CN2CCCN(CC(=O)Nc3ccc4c(c3)OCCO4)S2(=O)=O)c1	none (no result: D3 antag, BCR signal inh)
CCOc1ccccc1CN1CCc2nc(N3CCN(c4ccccc4F)CC3)ncc2C1	none (no result: D3 antag, BCR signal inh)
Oc1cccc(NC(=S)N=Nc2c(O)[nH]c3ccccc23)c1	D1 antagonist -31.2, BCR signal inh inconclusive
O=C(NC(NNc1ccc([N+](=O)[O-])cc1)(C(F)(F)F)C(F)(F)F)c1ccc(Cl)cc1	D1 agonist 31, D3 antag -74, D1 antagonist -54, BCR signal inh inconclusive
Cc1cc(C)c2c(=O)n(CC(=O)Nc3cccc(F)c3)sc2n1	D3 antag inconclusive, D1 antagonist -32.2, BCR signal inh inconclusive
Cc1cc(C(=O)CSc2cccc[n+]2[O-])c(C)n1-c1ccc(OC(F)F)cc1	D1 antagonist -40
CC(C)(C)CC(C)(C)c1ccc(OCC(=O)Nc2ccc(S(=O)(=O)Nc3ncccn3)cc2)cc1	none (no result: D3 antag, BCR signal inh)
CCOc1ccccc1-c1nc(SCC(=O)c2ccc(OC)c(Br)c2)n[nH]1	none (no result: D3 antag, BCR signal inh)
O=S(=O)(NCCCCNS(=O)(=O)c1c(F)cccc1F)c1ccc2c(c1)OCCO2	D1 antagonist -41!, BCR signal inh inconclusive (no result: D3 antag, D3 ag)
CN(C(=O)CSc1cn(CC(=O)N2CCCCC2)c2ccccc12)c1ccccc1	none (no result: D3 antag, BCR signal inh)
CCOC(=O)Cc1csc(NC(=O)c2csc3c2CCCC3)n1	D3 antag -63.4, BCR signal inh inconclusive
COc1ccc(NC(=S)Nc2cc(-c3ccccc3)[nH]n2)cc1Cl	D1 antagonist -79, BCR signal inh inconclusive
C=CCc1ccc(OC(=O)NC2CCCCC2)c(OC)c1	BCR signal inh inconclusive
CCOC(=O)CN(Cc1ccccc1)C(C(=O)NC1CCCCC1)c1ccccc1 (centres undefined)	none (no result: D3 antag, BCR signal inh)
CC(C)c1ccc(/C=C/C(=O)NC(=S)Nc2ccc(CN3CCOCC3)cc2)cc1	BCR signal inh inconclusive
COc1cccc2sc(N3CCN(C(=O)CS(=O)(=O)c4ccc(Cl)cc4)CC3)nc12	none (no result: D3 antag, D1 antagonist)
O=C(C[n+]1ccccc1)N/N=C/c1cc(Br)cc(Br)c1O	D3 antag -165.2
Cc1ccc(S(=O)(=O)N(C)c2ccc(OCC(=O)Nc3nc(-c4ccccc4)cs3)cc2)cc1	D1 antagonist -37, BCR signal inh inconclusive
CC(CN1CCNCC1)(NS(=O)(=O)c1ccccc1)c1ccccc1 (centres undefined)	D3 antag -71.4, D1 antagonist -34.6, BCR signal inh inconclusive
CCc1ccc2[nH]c(=O)c(C(c3nnnn3CC3CCCO3)N3CCCc4ccccc43)cc2c1 (centres undefined)	D3 ag 38
CC(=O)NN1C(=O)/C(=C\c2ccc(Br)o2)SC1=S	D3 antag -59, BCR signal inh inconclusive
Cc1ccc(C)c(N2CCN(c3nc4ccccc4c(=O)n3-c3ccc(Cl)cc3)CC2)c1	D1 antagonist -56 (no result: D3 antag, BCR signal inh)
Clc1ccccc1Cn1nnc2c(NCCN3CCOCC3)ncnc21	none
CC(=O)NCC1(c2ccccc2)CCN(CCCC(=O)c2ccc(F)cc2)CC1	D3 antag -116 (no result: D1 potentiator, D1 agonist, D1 antagonist, BCR signal inh)
Cn1nnnc1SCCCNCc1ccc(-c2cccc(Cl)c2)o1	D1 agonist 100, D1 antagonist -57 (no result: D3 antag, BCR signal inh)
C(=N\n1cnnc1)/c1nc2ccccc2[nH]1	D1 antagonist -34
COc1ccc(CCN(C)CCC(=O)Nc2ccc(C)cc2)cc1OC	D3 antag inconclusive, BCR signal inh inconclusive
CCN(CC)C(=S)Nc1ccc(C(=O)OC)cc1	none
